The campaign covered roughly 1,200 compounds. Fewer than 10 were called active.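 The calls were made as follows: active = inhibition reaching a set limit at one or more tested concentrations; inactive = inhibition under that limit at every dose.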 Only a sample is shown. Results with a measured potency or affinity are listed apart.

The nature of the assay: RAM pathway signaling blockade in S. cerevisiae – dose response (AID 1307).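 Also: 0% = DMSO vehicle wells and 100% = 10 µM 1-NA-PP1 control; higher inhibition means more yeast growth since RAM block rescues cells from 5-FOA.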 The note with it: S. cerevisiae RAM network URA3 reporter, 5-FOA growth OD615, hits give high values, yeast express analog-sensitive mutant Cbk1 kinase; at 100 µM unless noted.
As to `COc1ccc(C(=O)NNC(=O)C(Cc2ccc(O)cc2)NC(=O)c2ccccc2NC(=O)c2ccc(OC)cc2)cc1` (centres undefined), the max inhibition is 3.19% (inactive).
The same measure for `COC(=O)[C@H](Cc1ccccc1)NC(=O)[C@@]1(C)C[C@@H]1[C@@H](NC(=O)OCc1ccccc1)c1ccccc1`: 5.9% (inactive).
Take `O=C(CCC(=O)c1ccc(Oc2ccccc2)cc1)Nc1cccc(Cl)c1Cl`: the max inhibition is 3.23% [at 25 µM] (inactive).
Next, `COc1cccc(/C=C(/C(=O)OCC(=O)NC2CCCC(C)C2C)c2ccccc2)c1` (centres undefined): 7.65% [at 50 µM] (inactive).
With `Cc1ccc(C(=O)C(OC(=O)CCC(=O)Nc2cccc(C)c2)c2ccccc2)cc1` (centres undefined), the max inhibition is 5.19% (inactive).
The same measure for `CCOC(=O)c1ccc(COC(=O)c2ccc3c(c2)-c2ccccc2C3=O)cc1`: 5.23% [at 25 µM] (inactive); for `CCOC(=O)C1CCN(S(=O)(=O)C(F)(F)c2nc3ccccc3s2)CC1`: 2.1% [at 0.391 µM] (inactive); for `Clc1ccc(-c2nnc(CSc3nnc(-c4cccs4)o3)o2)cc1`: 2.52% [at 3.125 µM] (inactive).
Next, `CCSC1=N/C(=C/c2ccsc2)C(=O)N1c1ccccc1`: 3.18% (inactive).
The same measure for `CCCNC(=O)c1ccccc1NC(=O)c1ccc(CSc2ccccc2)cc1`: 5.46% [at 50 µM] (inactive).
With `Cc1ccc(C2=NN(Cc3nnc(-c4ccccc4)o3)C(=O)SC2)cc1`, the max inhibition was 3.29% (inactive).
The same measure for `O=C(NCc1ccccc1)c1ccc(S(=O)(=O)N2CCCc3ccccc32)cc1`: 2.24% (inactive); for `O=[N+]([O-])c1ccc(N/N=C/c2sc(N3CCOCC3)nc2-c2ccccc2)c(S(=O)(=O)Nc2ccc(Cl)cc2)c1`: 8.74% (inactive); for `CN(C)S(=O)(=O)c1ccc2[nH]cc(/C=C/c3nc4ccccc4c(=O)n3-c3ccccc3)c2c1`: 10.9% (inactive).
Next, `CN(C)c1nc(SCCOC(=O)COc2ccc(Cl)cc2Cl)nc(N(C)C)n1`: 1.44% [at 0.782 µM] (inactive).
Next, `O=C(c1cccs1)n1nc(-c2ccc(Cl)cc2)nc1NCc1ccco1`: 2.48% (inactive).
Turning to `O=C(C(Sc1ccccc1)c1ccccc1)N1CCN(c2ccccc2)CC1` (centres undefined), the max inhibition is 2.99% [at 3.125 µM] (inactive).
Next, `CCOC(=O)c1c(NC(=S)Nc2ccc(OC)cc2)sc2c1CCCCC2`: 3.37% [at 1.563 µM] (inactive); `O=C(/C=C/c1ccc(-c2ccccc2)o1)c1ccccc1`: 5.06% (inactive); `O=C(Cn1cc(C(=O)c2ccco2)c2ccccc21)NC1CCCCC1`: 3.76% [at 0.391 µM] (inactive).
For the molecule `O=C1CCC(/C=C/c2ccccc2)=NN1Cc1ccc(Cl)c(Cl)c1`, the max inhibition was 3.06% (inactive).
Next, `C=CCO/N=C(/C)c1c(O)c(CC)c(-c2ccccc2)n(-c2ccccc2)c1=O`: 2.56% [at 0.391 µM] (inactive); `CCOC(=O)c1cccc(NC(=O)CSc2nnc(COc3ccccc3C)o2)c1`: 2.04% [at 50 µM] (inactive).
The same measure for `Cc1c(NC(=S)NC(=O)Cc2ccccc2)cccc1C(=O)O`: 2.43% [at 0.196 µM] (inactive); for `COc1cc(NC(=O)c2ccc3c(c2)OCO3)c2ncccc2c1`: 4.22% (inactive); for `C/C(=N\OC(=O)c1ccc(OC(C)C)cc1)c1ccc(C)c(C)c1`: 3.12% (inactive).
In the case of `Cc1ccc(N(CCCCN2C(=O)c3ccccc3C2=O)C(=O)c2cccs2)cc1`, the max inhibition was 4.25% (inactive).
The same measure for `Cc1ccc(S(=O)(=O)N2c3cc(C)ccc3OCC2C(C)(C)C)cc1` (centres undefined): 3.04% (inactive); for `COc1ccc(C(=O)COC(=O)C(CCSC)NS(=O)(=O)c2ccc(Cl)cc2)cc1` (centres undefined): 2.78% [at 25 µM] (inactive); for `COCCn1c(=NC(=O)c2sc3ccccc3c2Cl)sc2cc(S(N)(=O)=O)ccc21`: 4.98% [at 50 µM] (inactive).
Next, `CCOc1ccc(/C=C2/SC(=S)N(C(C(=O)O)c3ccccc3)C2=O)cc1OCC` (centres undefined): 3.65% (inactive); `Cc1ccc(-n2c(SCC(=O)N3CCCc4ccccc43)nnc2-c2cccnc2)c(C)c1`: 3.12% [at 50 µM] (inactive).
The same measure for `O=C(O)c1cc(Sc2ccc(Br)cc2)nc2ccccc12`: 4.44% [at 50 µM] (inactive); for `CCCCc1ccc(N=N/C(C(=O)Nc2ccccc2OC)=C(/C)O)cc1`: 4.87% [at 50 µM] (inactive); for `O=C(COC(=O)CCN1C(=O)/C(=C\C=C\c2ccccc2)SC1=S)Nc1ccc(Br)cc1`: 9.41% (inactive).
On to `O=C(Nc1ccn(Cc2cccc3ccccc23)n1)c1cccnc1`, for which the max inhibition is 3.63% (inactive).
Next, `CCN(CC)S(=O)(=O)c1cccc(-c2nnc(SCCCC(=O)c3ccccc3)o2)c1`: 3.65% (inactive); `O/N=C/c1cc(Br)ccc1OCc1cccc(F)c1`: 1.58% [at 0.196 µM] (inactive).
The same measure for `COC(=O)c1scc(C)c1N/N=C(\C)c1ccc(F)cc1F`: 8.43% (inactive); for `CCCc1nn(C)c(C(=O)Nc2ccc(C(C)(C)C)cc2)c1Cl`: 3.4% (inactive).
Next, `CCCCOn1c(C)c(C(=O)OCC)c2c3no[n+]([O-])c3ccc21`: 2.31% (inactive); `O=C(NCc1ccc2c(c1)OCO2)c1cc(-c2ccccn2)nc2ccccc12`: 4.19% [at 3.125 µM] (inactive).
In the case of `CC(C)(CNC(=S)NCCc1ccccc1)CNC(=S)NCCc1ccccc1`, the max inhibition was 4.96% (inactive).
Next, `CCOC(=O)C(C)Sc1cc(CS(=O)(=O)c2ccccc2)nc(-c2ccccc2)n1` (centres undefined): 5.53% (inactive).
The same measure for `CCN(CC)S(=O)(=O)c1cc(NS(=O)(=O)c2c(Cl)cccc2Cl)ccc1C`: 3.03% [at 50 µM] (inactive); for `Cc1ccccc1-c1nnn(CC(=O)Nc2ccc3c(c2)OCCO3)n1`: 4.6% (inactive).
On to `O=C(O)CCN1C(=O)/C(=C/c2cn(-c3ccccc3)nc2-c2cccs2)SC1=S`, for which the max inhibition is 5.53% (inactive).
The same measure for `COc1ccc(C(=O)/C=C/c2ccc(OC)c(COc3ccc(F)cc3)c2)cc1`: 5.41% (inactive); for `CC(CCc1ccccc1)NC(=O)CNC(=S)N(Cc1cccs1)C1CCCC1` (centres undefined): 3.28% (inactive).
As for `COc1ccc(-c2ccc(-c3noc(-c4cccc(OC)c4)n3)c(OC)n2)cc1`, the max inhibition was 4.12% (inactive).
Turning to `CC1(C)CC(C(CCN(Cc2ccccc2)C(=O)c2ccco2)c2ccc(F)cc2)CCO1` (centres undefined), the max inhibition was 4.56% [at 50 µM] (inactive).
Consider `C=C(C)COc1ccc(-c2[nH]ncc2Oc2ccccc2OCC)c(O)c1`, for which the max inhibition is 3.4% (inactive).
The same measure for `CCOC(=O)c1sc(-c2ccccc2)cc1NC(=O)c1ccc(S(=O)(=O)N(CCOC)CCOC)cc1`: 1.69% [at 12.5 µM] (inactive); for `O=C1Nc2ccccc2/C1=N\N=C\C1=C(N2CCOCC2)C(=C\c2ccccc2)/CC1`: 19.6% (inactive); for `O=S(=O)(Nc1nc2ccccc2nc1Nc1ccc2c(c1)OCCO2)c1cccs1`: 5.19% (inactive).
The same measure for `Cc1cc(C)c(C)c(S(=O)(=O)N2CCC(C(=O)OCC(=O)N3c4ccccc4NC(=O)C3(C)C)CC2)c1C`: 4.49% (inactive); for `CCOC(=O)c1ccc(NC(=O)Nc2ccc3c4c(cccc24)C(=O)N3CC)cc1`: 3.19% (inactive).
Next, `CC(C)c1ccc(CNc2cc(N3CCCC3)ccc2[N+](=O)[O-])cc1`: 5.27% (inactive).
Consider `CCCCc1ccc(-c2csc(/C(C#N)=C\c3ccc(C)o3)n2)cc1`, for which the max inhibition was 5.43% (inactive).
Next, `O=C(CN(Cc1cccs1)C(=O)CSc1nnc(COc2ccccc2)o1)NC1CCCC1`: 3.76% (inactive).
Next, `COc1ccc(/C=C2\SC(=O)N(CCC(=O)Nc3ccccc3)C2=O)cc1OC`: 3.41% (inactive).
Next, `Cc1cc2c(C)ccc(C)c2nc1SCC(=O)c1cccs1`: 5.59% [at 25 µM] (inactive).
Consider `COc1ccc(O[C@H]2C=C[C@@H](c3ccccc3)O[C@@H]2CO/N=C(\C)CCC(=O)OC[C@H]2O[C@H](c3ccccc3)C=C[C@@H]2Oc2ccc(OC)cc2)cc1`, for which the max inhibition was 6.56% (inactive).
The same measure for `Cc1ccc(S(=O)(=O)N2CCC(=O)N(C(COCc3cccc(C(F)(F)F)c3)C(C)C)CC2)cc1` (centres undefined): 2.65% [at 0.782 µM] (inactive); for `CCOC(=O)c1c(NC(=O)CSc2nnc(-c3ccco3)o2)sc(C)c1C`: 4.63% [at 0.391 µM] (inactive).
For `CCOC(=O)c1cc(C(C)C)sc1NC(=O)COC(=O)CCS(=O)(=O)c1ccccc1`, the max inhibition is 3.24% [at 50 µM] (inactive).
Next, `Cc1c(N=Nc2ccc(N(C)C)cc2)c(=O)n(-c2ccccc2)n1C`: 20.4% (inactive).
The same measure for `COc1ccc(N(CC(=O)NCCSCc2ccco2)S(=O)(=O)c2ccc(C)cc2)cc1`: 4.74% [at 50 µM] (inactive).
Next, `Cc1ccc(N=C(NOCc2ccc(Cl)cc2Cl)c2nonc2N)c(C)c1`: 5.27% (inactive); `CCOC(=O)c1sc(NC(=O)CSc2nnc(-c3ccc(OC)cc3)n2CCOC)nc1C`: 1.33% [at 0.782 µM] (inactive); `CCC(=O)NC(=S)Nc1ccc(NC(=S)NC(=O)c2ccccc2)cc1`: 5.34% [at 50 µM] (inactive).
As for `O=C(CSc1nnc(-c2ccccc2Br)o1)N1CCc2ccccc2C1`, the max inhibition was 2.54% (inactive).
Next, `N#Cc1ccsc1NC(=O)COC(=O)CCCSc1nc2ccccc2s1`: 2.77% [at 50 µM] (inactive).
The same measure for `O=C(/C=C/c1cccc([N+](=O)[O-])c1)NCCSCc1ccccc1Cl`: 1.79% [at 6.25 µM] (inactive).
With `Clc1ccc(CSc2nnc(/C=C/c3ccccc3)o2)cc1`, the max inhibition was 2.78% [at 25 µM] (inactive).
As to `CCSc1ccc(-c2nn(-c3ccccc3)cc2/C=C(/C#N)C(=O)NCCCOC)cc1`, the max inhibition was 13% (inactive).
Next, `CCOC(=O)c1c(-c2cccs2)csc1NC(=O)COC(=O)c1c(C)noc1C`: 4.68% (inactive).
Next, `Cc1ccc(NC2=Nc3ccccc3N3C2=Nc2c(c(C)nn2-c2ccccc2)C3c2ccc(O)c(O)c2)cc1` (centres undefined): 6.97% (inactive); `COc1ccc(C(=O)CSc2nc(C(C)(C)C)nc3ccccc23)cc1`: 2.25% [at 1.563 µM] (inactive).

For the origin of these results see PubChem BioAssay AID1307 (SRMLSC, 2008).
